Hit rate of the full screen: of about 57,000 […], about 3,400 (6%) were called active. Cut-off read from the data, not from the text of the source: active = GI50 up to about 1.1 µM and inactive = higher. A selection follows. Potency and affinity values are given separately.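 How tested: cells in 96-well plates exposed to compound for 48 hours at five concentrations. GI50 marks 50% less growth.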

For this assay, the system named is UO-31. The assay can be described thus: NCI tumour cell line growth inhibition, 48 h.
Substance CISPLATIN, CHEMBL11359 returned a GI50 of 3.36 µM. In the case of “[Bis(aminomethyl)dimethylsilane]tetrachloroplatinum(IV), CHEMBL2146190” it was 9.93 µM.

“[Bis(aminomethyl)ethylmethylsilane]tetrachloroplatinum(IV), CHEMBL2146192” registered a GI50 of 7.48 µM. For “[Bis(aminomethyl)tetramethylenesilane]dichloropaltinum(II), CHEMBL2146205” the value was 22.3 µM; for “[Bis(aminomethyl)dimethylsilane]dichloroplatinum (II), CHEMBL2146201”, 55.2 µM. For “[Bis(aminomethyl)diethylsilane]tetrachloroplatinum(IV), CHEMBL2146203” the value was 4.43 µM; for “[Bis(aminomethyl)pentamethylenesilane]tetrachloropaltinum(IV), CHEMBL2146204”, 0.731 µM.

As for “[Bis(aminomethyl)pentamethylenesilane]dichloropaltinum(II), CHEMBL2146202”, the GI50 was 3.21 µM.

With “mu-(1,7-nanodiamine-N,N')bis-(cis-aminedichloroplatimum (II)), CHEMBL2146215”, the GI50 is 44.8 µM.

“cis-Bis[[(trimethylsilyl)methyl]amino]tetrachloroplatinum(IV), CHEMBL2146191” yielded a GI50 of 16.2 µM. For “[Bis(aminomethyl)tetramethylenesilane]tetrachloropaltinum(IV), CHEMBL2146189” the value was 3.73 µM.

These data come from ChEMBL document CHEMBL1201862, “PubChem BioAssay data set” (2004).
